Measured values published in PubChem BioAssay (NCI).
Compounds without any hit were thinned out: in the full panel of roughly 83,000, 20% have a hit.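 Treatment: one concentration, 48 hours, 96-well format. Scoring: percent growth, with anything below 10 considered active.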 A number with no mark means an inactive call. Activity calls are given as the source filed them.

Experiments:
Experiment in all cases: NCI-60 one-dose screen, 48 h (100 = growth as untreated, 0 = no growth, -100 = all killed)
Conditions in all cases: 10 µM unless noted
NCI-H23 lung = test system: NCI-H23 lung
NCI-H226 lung = test system: NCI-H226 lung
NCI-H322M lung = test system: NCI-H322M lung
HOP-62 NSCLC = test system: HOP-62 NSCLC
NCI-H460 lung = test system: NCI-H460 lung
HOP-92 NSCLC = test system: HOP-92 NSCLC
NCI-H522 lung = test system: NCI-H522 lung
A549/ATCC NSCLC = test system: A549/ATCC NSCLC
786-0 renal = test system: 786-0 renal
COLO 205 colon = test system: COLO 205 colon
DU-145 prostate = test system: DU-145 prostate
K-562 leukemia = test system: K-562 leukemia
MALME-3M melanoma = test system: MALME-3M melanoma
MDA-MB-231 breast = test system: MDA-MB-231 breast
RXF 393 renal = test system: RXF 393 renal
SF-268 CNS = test system: SF-268 CNS
SF-295 CNS = test system: SF-295 CNS
SF-539 CNS = test system: SF-539 CNS
UACC-257 melanoma = test system: UACC-257 melanoma
M14 melanoma = test system: M14 melanoma

Row | Structure (SMILES) | growth (NCI-H23 lung) | growth (NCI-H226 lung) | growth (NCI-H322M lung) [%] | growth (HOP-62 NSCLC) | growth (NCI-H460 lung) | growth (HOP-92 NSCLC) | growth (NCI-H522 lung) | growth (A549/ATCC NSCLC) | growth (786-0 renal) | growth (COLO 205 colon) | growth (DU-145 prostate) | growth (K-562 leukemia) | growth (MALME-3M melanoma) | growth (MDA-MB-231 breast) | growth (RXF 393 renal) | growth (SF-268 CNS) | growth (SF-295 CNS) | growth (SF-539 CNS) | growth (UACC-257 melanoma) | growth (M14 melanoma)
1 | C[C@@H](Oc1cc(-c2cnn(C3CCNCC3)c2)cnc1N)c1c(Cl)ccc(F)c1Cl | -10.4% (active) | -11.6% (active) | 15.2 | -34.8% (active) | -64.4% (active) | -51.9% (active) | -74.8% (active) | -40.9% (active) | -74.7% (active) | -78.5% (active) | -0.0589% (active) | -38.7% (active) | -88.2% (active) | -58.6% (active) | -87.3% (active) | 1.66% (active) | -72.1% (active) | -95.5% (active) | -83.3% (active) | -77.2% (active)
2 | Cc1ccc(N)cc1CN1C(=O)c2ccccc2C1=O | 105% | 93.1% | 104 | 97.1% | 105% | 86.9% | 58.5% | 105% | 98.5% | 105% | 105% | 105% | 101% | 106% | 102% | 121% | 118% | 107% | 100% | 96.9%
3 | Nc1ccc(S(=O)(=O)O)c2cc(S(=O)(=O)O)cc(O)c12 | 110% | 105% | 117 | 107% | 108% | 124% | 103% | 104% | 101% | 105% | 105% | 117% | 109% | 106% | 114% | 111% | 110% | 95.8% | 109% | 90.7%
4 | CC1(COc2ccc3c(c2)ncn3-c2ccc3cccc(N4CCC(N)CC4)c3n2)COC1 | 20.6% | 19.9% | 41.1 | 2.15% (active) | -33% (active) | 63.3% | -36.9% (active) | -35.2% (active) | -33.2% (active) | -66.5% (active) | 15.9% | 0.523% (active) | 20.8% | 4.69% (active) | -58.6% (active) | 9.66% (active) | 59.8% | -82.3% (active) | -50.3% (active) | 2.82% (active)
5 | COc1ccc(S(=O)(=O)N(C(C)=O)c2ccccc2/C=C/c2cc[n+]([O-])cc2)cc1 | 32.7% | 80.6% | 39.2 | 10.5% | 3.49% (active) | 56.6% | -26.4% (active) | 17.5% | 26.7% | -36.6% (active) | 16% | 7.61% (active) | 47% | 45.6% | -5.21% (active) | 34.6% | 13.7% | -30.4% (active) | 65.5% | -14.3% (active)
6 | CN1CCN(c2ccc(C(=O)Nc3n[nH]c4ccc(Cc5cc(F)cc(F)c5)cc34)c(NC3CCOCC3)c2)CC1 | 11% | -5.76% (active) | 33.8 | -34.8% (active) | -80.3% (active) | -68.6% (active) | -70.6% (active) | -51.7% (active) | -95.1% (active) | -73.6% (active) | 19.7% | -47.8% (active) | -83.4% (active) | -68.7% (active) | -90.5% (active) | -60.5% (active) | -70.4% (active) | -92.4% (active) | -85.4% (active) | -79.7% (active)
7 | C[C@H]1Oc2cc(cnc2N)-c2c(nn(C)c2C#N)CN(C)C(=O)c2ccc(F)cc21 | 84% | 92.2% | 104 | 50% | 96.7% | 48.4% | 66.5% | 66.1% | 77.9% | 36.3% | 91.9% | 79.4% | 95.6% | 69.7% | 85.5% | 73.1% | 85.9% | 96.4% | 58.5% | 71.9%
8 | CNC(=O)c1nn(C)c2c1C(C)(C)Cc1cnc(Nc3ccc(N4CCN(C)CC4)cc3)nc1-2 | 2.37% (active) | 12.3% | 15.1 | -9.46% (active) | 7.46% (active) | 3.76% (active) | -29.4% (active) | -0.797% (active) | 12.3% | -80.1% (active) | 15.5% | 5.4% (active) | -8.73% (active) | 14.7% | -48.2% (active) | 7.96% (active) | 15.3% | -28.6% (active) | -14.8% (active) | 12.5%
